Assay outcomes from PubChem BioAssay.
Most compounds without a hit are left out; they make up all but 2.8% or so of the library.
PI4K2A block: qHTS for small molecular inhibitors of PI4K2A | Phosphatidylinositol 4-kinase type 2-alpha (Homo sapiens), Q9BTU6 | purified PI4K2A, ADP-Glo luminescence, 1 h; hits give low values | activity change, negative = inhibition, % at 76.9 µM | 420,000 tested, 0.13% active; in the data active = activity change below about -50%; inconclusive = mostly about -30% to -49%;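 note: -100% = wells without enzyme as full effect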
Target sequence (Q9BTU6 whole entry, looked up): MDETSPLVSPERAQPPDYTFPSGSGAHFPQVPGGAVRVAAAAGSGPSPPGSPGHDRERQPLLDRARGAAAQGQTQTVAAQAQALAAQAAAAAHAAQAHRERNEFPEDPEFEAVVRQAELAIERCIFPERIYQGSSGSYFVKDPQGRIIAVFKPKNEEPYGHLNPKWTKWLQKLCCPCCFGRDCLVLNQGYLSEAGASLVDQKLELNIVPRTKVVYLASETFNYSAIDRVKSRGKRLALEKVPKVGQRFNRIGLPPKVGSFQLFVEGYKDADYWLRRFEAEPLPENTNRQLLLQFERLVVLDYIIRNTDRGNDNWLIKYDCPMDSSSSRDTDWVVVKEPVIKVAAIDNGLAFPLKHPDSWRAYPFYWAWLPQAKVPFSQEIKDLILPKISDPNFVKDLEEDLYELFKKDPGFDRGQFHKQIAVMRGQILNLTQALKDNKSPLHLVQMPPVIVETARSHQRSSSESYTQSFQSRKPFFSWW
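ADP-Glo luminescence measured ADP generated by PI4K2A enzyme (4 ug/mL before mixing) with 1.2 mM PI substrate (pre-mix) and 300 microM ATP (pre-mix). Tris pH7.5 buffer with MgCl2, Triton X-100; 1 h reaction at ambient temperature.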
RGS4 inhibitor: Inhibitors of Regulator of G Protein Signaling (RGS) 4: qHTS. 390,000 tested, 0.039% active. AID 504845, 2011. Regulator of G-protein signaling 4 (Homo sapiens), P49798. Potency, µM (top dose mostly 114 µM), inactives show top-dose activity change, negative = inhibition, hits mostly inhibitors. Transcreener GDP fluorescence polarization, RGS4-accelerated GTP hydrolysis; active = well fitted inhibition curve with a large enough effect; inconclusive = small, poorly fitted or top-dose-only effect; inactive = no such curve, though single readings can be large or run the other way; note: potency is the fitted concentration of half-maximal effect; % is set by controls: 0 for no effect and ±100 for the full control effect; nearly all actives have a fitted effect of over 75% in size
Target sequence (P49798 whole entry, looked up): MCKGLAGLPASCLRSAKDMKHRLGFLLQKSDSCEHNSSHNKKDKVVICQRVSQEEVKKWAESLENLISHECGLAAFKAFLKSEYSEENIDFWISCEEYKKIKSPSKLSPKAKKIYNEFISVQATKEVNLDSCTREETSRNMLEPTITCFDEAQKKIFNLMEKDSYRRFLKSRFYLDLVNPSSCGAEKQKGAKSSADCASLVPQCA
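MLSMR compounds (23 nl, pin-transferred) preincubated 10 min at room temperature with a 500nM (2x) first reagent, then RGS4 at 900nM (2x) plus Transcreener GDP mix added; fluorescence polarization (620/688 nm) read before and after 90 min at 30 °C.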
LDHA inh: qHTS assay for inhibitors of human lactate dehydrogenase. L-lactate dehydrogenase A chain (Homo sapiens), P00338. purified LDHA, NADH/diaphorase-resazurin fluorescence; hits give low values. activity change, % (values are at about 110 or 230 µM). 480,000 tested, 0.15% active; in the data active = activity change below about -30%; inconclusive = mostly about -25% to -30%;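 note: plate controls were DMSO wells for no effect and wells without enzyme for full effect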
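LDH5 2 nM; NADH 0.06 mM, pyruvate 0.2 mM; 200 mM Tris pH 7.4, EDTA, Tween-20; 5 min RT. Detection: diaphorase 0.133 mg/mL + resazurin 37 µM, fluorescence ex540/em590 at 0 and 20 min; normalized to enzyme-free and DMSO wells.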
DRD3 antagonist: qHTS of D3 Dopamine Receptor Antagonist: qHTS. D3R cells, DiscoveRx beta-arrestin luminescence, antagonist mode; hits give low values. D(3) dopamine receptor (Homo sapiens), P35462. max response, negative = inhibition, %. 360,000 tested, 2.5% active; in the data active = max response below about -50%; inconclusive = no clear call, values can overlap the other calls; note: % is set by controls: 0 for no effect and ±100 for the full control effect
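Cells plated overnight at 1500 cells/well, then exposed to library compounds with dopamine controls for 90 minutes at 37 degrees C. DiscoveRx reagent added for 30–60 minutes at room temperature; luminescence read, quantitative HTS format.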
pAkt inh: HTS Assay for Inhibitors of Akt Phophorylation: Primary Screen | activity change, % for hits at 50 µM | Neuro2A IGF-stimulated pAkt S473 HTRF, 20 min; hits give low values | 360,000 tested, 0.32% active; in the data active = activity change below about -80%; inconclusive = mostly about -51% to -80%; note: % is set by controls: 0 for no effect and ±100 for the full control effect
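Neuro2A cells in DMEM with 0.5% FBS, overnight at 37 deg C, given compound at single 50 µM final, then IGF (6 nM final) for 20 min at 37 deg C. Lysed; phospho-Akt Ser473 by HTRF after 24 h, 665/615 ratio.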
DRD3 agonist: qHTS of D3 Dopamine Receptor Agonist: qHTS | 410,000 tested, 0.58% active | max activation, % | D3R DiscoveRx beta-arrestin cells, luminescence, 90 min | D(3) dopamine receptor (Homo sapiens), P35462; in the data active = max activation above about 30%; note: 0% is about no effect
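Agonist mode: compounds and dopamine controls were applied to plated cells for 90 min at 37 degrees C after an overnight attachment at 1500 cells/well. Luminescent read-out followed 30 - 60 minutes at room temperature with DiscoveRx detection reagent.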
* marks the source's active call; other numbers are inactive results; ! = not active in a repeat.

Screening Cn1nc(C(=O)NCc2ccccn2)c2ccccc2c1=O returned PI4K2A block 2, RGS4 inhibitor 18%, LDHA inh -1, DRD3 antagonist -8, pAkt inh -94%* and DRD3 agonist 1.
Screening O=C(Oc1ccnc2cc(Cl)ccc12)N1CCCCCC1 returned PI4K2A block -1, RGS4 inhibitor -13%, LDHA inh -3, DRD3 antagonist -12, pAkt inh -96%* and DRD3 agonist 6.
For Cc1nc(N2CCOCC2)ncc1-c1cc(=O)[nH]c(Nc2cccc(C(F)(F)F)c2)n1 the results were LDHA inh -5.
`Cc1ccc(C(=O)CN(CCC(=O)O)C(=O)c2ccncc2)cc1` gave PI4K2A block 0, RGS4 inhibitor 6%, LDHA inh 0, DRD3 antagonist 28, pAkt inh inactive and DRD3 agonist 31*.
`O=C(NCCN1CCCCC1)Nc1ccc(Br)cc1` gave PI4K2A block 0, RGS4 inhibitor 0%, LDHA inh -1, DRD3 antagonist -54*, pAkt inh inactive and DRD3 agonist -13.
Screening Cc1ccc2oc(-c3ccc(C)c(NC(=O)c4cccs4)c3)nc2c1 returned LDHA inh -6.
For COc1cc2cc(CCCOC(=O)c3cc(OC)c(OC)c(OC)c3)oc(=O)c2cc1OC the results were PI4K2A block 1, RGS4 inhibitor 13%, LDHA inh 1, DRD3 antagonist 16, pAkt inh inactive and DRD3 agonist 55*.
Screening Cc1cc(C)c(OCCN(C)Cc2ccccc2)c(Br)c1 returned PI4K2A block 4, RGS4 inhibitor -4%, LDHA inh -6, DRD3 antagonist -56*, pAkt inh inactive and DRD3 agonist -38.
O=c1[nH]cnc2c([N+](=O)[O-])cccc12 was read as PI4K2A block -7, RGS4 inhibitor 16%, LDHA inh -5, DRD3 antagonist -80*, pAkt inh inactive and DRD3 agonist -11.
Screening COc1ccc2cc(C(=O)Nc3ccc(O)cc3)sc(=O)c2c1OC returned PI4K2A block -3, RGS4 inhibitor inconclusive, LDHA inh -3, DRD3 antagonist -21, pAkt inh inactive and DRD3 agonist -25.
For CCOc1ccc(NC(=O)c2ccc(F)cc2F)cc1 the results were PI4K2A block inconclusive, RGS4 inhibitor 28%, LDHA inh -6, DRD3 antagonist -65*, pAkt inh inactive and DRD3 agonist -1.
Screening c1ccc(CN2c3ccccc3-c3nc4ccccc4n3C2c2ccccn2)cc1 (centres undefined) returned PI4K2A block 6, RGS4 inhibitor -5%, LDHA inh 0, DRD3 antagonist -1 and DRD3 agonist 4.
For O=C(CSC1=NC2(CCCCC2)N=C1c1cccs1)NCc1ccc(Cl)cc1 the results were LDHA inh -11.
`CC(C)OCCCn1c(=S)[nH]c2ncccc2c1=O` gave PI4K2A block -1, RGS4 inhibitor inconclusive, LDHA inh -8, DRD3 antagonist 0, pAkt inh inactive and DRD3 agonist 0.
For COc1cccc(/C=N/Nc2cc(-n3nc(C)cc3-c3ccccc3)ncn2)c1O the results were PI4K2A block 2, RGS4 inhibitor -34%, LDHA inh -1, DRD3 antagonist 24, pAkt inh inactive and DRD3 agonist 38*.
`COc1ccc(C)cc1-n1nnc(-c2nc(-c3cccs3)no2)c1N` gave LDHA inh -3.
`Cc1cc(C)c(S(=O)(=O)N2CCN(c3ccc(N4CCCCCC4)nn3)CC2)c(C)c1` gave LDHA inh 8.
`COc1cc(C(=O)Oc2ccc3c(=O)c(-c4ccccc4)coc3c2)cc(OC)c1OC` gave LDHA inh -32*.
`O=C(NCC1OCCc2ccccc21)c1cccc(Br)c1` (centres undefined) gave LDHA inh -42*.
For Cc1ccc(S(=O)(=O)Nc2cccc3cccnc23)c([N+](=O)[O-])c1 the results were PI4K2A block -6, RGS4 inhibitor -9%, LDHA inh 2, DRD3 antagonist -56*, pAkt inh inactive and DRD3 agonist -11.
Screening Cc1cc(S(=O)(=O)NC[C@H]2O[C@@H](n3ccc(N)nc3=O)[C@H](O)[C@@H]2O)c(C)s1 returned PI4K2A block -9, LDHA inh -31*, DRD3 antagonist -13, pAkt inh inactive and DRD3 agonist -6.
CCN(c1ccccc1)S(=O)(=O)c1cccc(C(=O)NCC(c2ccc(OC)cc2)N2CCCCC2)c1 (centres undefined) was read as PI4K2A block -3, LDHA inh -4, DRD3 antagonist -122*, pAkt inh inactive and DRD3 agonist -5.
Screening CC(C)(C)N/N=C/c1cc(Cl)cc([N+](=O)[O-])c1O returned PI4K2A block -5, RGS4 inhibitor -5%, LDHA inh 7, DRD3 antagonist -110*, pAkt inh inactive and DRD3 agonist -16.
`c1ccc(-c2ncc(CN3CCN(c4ccccn4)CC3)[nH]2)cc1` gave PI4K2A block -13, RGS4 inhibitor -9%, LDHA inh -2, DRD3 antagonist -105*, pAkt inh inactive and DRD3 agonist -12.
For Fc1ccc(OCCCCCCN2CCCC2)cc1 the results were PI4K2A block -3, RGS4 inhibitor -9%, LDHA inh -4, DRD3 antagonist -29, pAkt inh inactive and DRD3 agonist -33.
COc1ccc(Nc2nc3ccccc3nc2NS(=O)(=O)c2cccs2)cc1Cl was read as LDHA inh -6.
`c1ccc(CN2CCN(c3nc4ccccc4n4cnnc34)CC2)cc1` gave PI4K2A block -9, RGS4 inhibitor -19%, LDHA inh -6, DRD3 antagonist -135*, pAkt inh inactive and DRD3 agonist -23.
O=C(NCc1ccccc1)c1ccc2nc(-c3ccco3)c(-c3ccco3)nc2c1 was read as PI4K2A block -66*, RGS4 inhibitor inconclusive, LDHA inh 10, DRD3 antagonist 0, pAkt inh inactive and DRD3 agonist 1.
